Experimental data taken from ChEMBL document CHEMBL4888484, “Replenishing the malaria drug discovery pipeline: Screening and hit evaluation of the MMV Hit Generation Library 1 (HGL1) against asexual blood stage Plasmodium falciparum ,using a nano luciferase reporter read-out” (2022).
Screen size: about 4,800 compounds; about 410 (8.5%) showed an effect of 50% or more. This excerpt belongs to a sample that is enriched for strong results.

Tested on: Plasmodium falciparum
Assay: Confirmatory screen in NF54 pLDH assay, in single point, at 2uM, 72h
Type: functional, Erythrocyte
Conditions: timepoint 72 hour

| SMILES | % Inhibition |
| --- | --- |
| Cc1nn(Cc2cccc(F)c2)c(C)c1NC(=O)c1cccc(COc2ccc(Br)cc2)c1 | 16% |
| N#Cc1c(-c2ccccc2)cc(-c2ccccc2)nc1S(=O)(=O)Cc1ccccc1 | 43% |
| O=C(Nc1ccc(N2CCCC2)c(F)c1)C(=O)Nc1ccon1 | -13% |
| CC(C1Cc2ccccc2O1)N(C)C(=O)c1n[nH]c2c1CCC2 (stereo not given) | -6% |
| Cc1cccc(N2C(=O)C3CC3C2=O)c1 (stereo not given) | 8% |
| C[C@H](Oc1ccc(F)cc1)C(=O)N1CCC(c2nc3cc(Cl)ccc3s2)CC1 | -1% |
| COc1ccc2c(O)cc(-c3ccccc3)nc2c1 | 1% |
| Clc1cccc(CNCCCNc2ccncc2)c1Cl | 95% |
| COc1cc(N2CCn3c(nc4cc(Cl)ccc43)C2)ccc1NC(=O)c1ccccc1OC | -10% |
| Cc1ccc(NC(=O)c2c(Cl)cccc2Cl)c2c1CC(C)(C)O2 | -21% |
| Cc1nnc(N2CC[C@H](c3nnc[nH]3)C2)s1 | 4% |
| CCN(CC)CC(O)COc1c(Br)cc(C(C)(C)c2cc(Br)c(OCC(O)CN(CC)CC)c(Br)c2)cc1Br (stereo not given) | 99% |
| Cc1nc2ccc(Cl)cc2c(-c2ccccc2)c1C1=NN(S(C)(=O)=O)[C@H](c2ccccc2Cl)C1 | -14% |
| Cc1noc(CCNC(=O)N2CCCCC[C@H]2c2ccc(C)o2)n1 | -1% |
| CC[C@H]1Cn2c(C(=O)NCc3ccc4c(c3)OCO4)cc3c(Cl)ccc(c32)O1 | -10% |
| Nc1ncncc1C(=O)NCCc1c[nH]c2ccc(F)cc12 | 6% |
| COc1cccc(-c2noc3nc(C)cc(C(=O)NCCCn4ccc(C)n4)c23)c1 | 11% |
| CC[N+](CC)(CC(=O)OC1CC2CCC1(C)C2(C)C)CC(=O)OC1CC2CCC1(C)C2(C)C (stereo not given) | 92% |
| CN1CCCN(c2ccnc3ccsc23)CC1 | 39% |
| COc1ccc2nc(N3CN(Cc4ccccc4)CN(c4nc5ccc(OC)cc5s4)C3)sc2c1 | 1% |
| Cc1ccc(S(=O)(=O)N2CCN(C(=O)c3cc(C4CC4)nc4c3c(C)nn4C(C)C)CC2)cc1 | 13% |
| O=C(NCc1ccc2c(c1)OCO2)C(F)(F)C(F)(F)C(F)(F)C(F)(F)C(=O)NCc1ccc2c(c1)OCO2 | -19% |
| CN1CCN(C2(CNc3ccnc4ccccc34)CCCC2)CC1 | 98% |
| c1ccc(-c2cn[nH]c2N2CCNCC2)cc1 | -16% |
| COc1ccc(NC(=O)C2=NN(CC(=O)Nc3cccc(OC)c3)C(=O)CC2)cc1 | -4% |

| SMILES | % Inhibition |
| --- | --- |
| Cc1c(NC(=O)N2CCC(C)C(n3ccnc3)C2)cccc1N(C)C (stereo not given) | 7% |
| Cc1cc(CN2C(=O)N[C@@]3(CCCCc4ccccc43)C2=O)no1 | 6% |
| Cc1ccc(S(=O)(=O)N2CC[C@H](CC(=O)NCc3ccccc3)C2)c(C)c1 | -22% |
| O=S(=O)(c1c(Cl)cccc1Cl)N1CCC[C@@H]1CN1CCCC1 | 8% |
| O=C1NCCCOc2cccc(c2)[C@H]2c3ccc(cc3CCN2C(=O)CCN2CCOCC2)Oc2ccc(O)c1c2 | 50% |
| Cc1ccc(OCC(=O)Nc2ccc(N3CCn4c(nc5ccccc54)C3)cc2Cl)cc1 | -20% |
| CCn1cc(S(=O)(=O)N(C)Cc2nn(CC)cc2Cl)cn1 | 8% |
| CC1CC(Nc2ncnc3cc(Br)ccc23)CCN1C (stereo not given) | 95% |
| CCC(C)(C)N(C)C(=O)c1ccccc1Cl | -1% |
| Cc1cc(N)nc(Nc2ccc(Nc3ccccc3)cc2)n1 | 97% |
| CCc1ccsc1CN=C(N)NC1CCCCC1 | -9% |
| CC[C@H]1CN2C=NC(N3CCN(C(=O)Cc4ccccc4)CC3)=CC2=N1 | 25% |
| O=C(CCC1CCCCC1)Nc1ncccn1 | -9% |
| O=C([C@@H]1CCCN1c1ncc(C(F)(F)F)cc1Cl)N1Cc2ccccc2C1 | -18% |
| CC1CN(CCCNC(=O)Cc2c[nH]c3ccc(F)cc23)CC(C)O1 (stereo not given) | -4% |
| CC(C)(C)CC(=O)Nc1ccc2c(c1)C(N1CCCCC1)=Nc1ccccc1O2 | -4% |
| CO[C@@H](CNc1nc(C)c(S(N)(=O)=O)s1)c1ccc(F)cc1 | -17% |
| CCc1c(C(=O)NCc2ccc(CN3CC(C)OC(C)C3)cc2)[nH]c(C)c1C(C)=O (stereo not given) | -27% |
| Cc1ccc(CNc2ccc(S(C)(=O)=O)cc2)c(=O)n1C | -9% |
| CC1([C@@](O)(C#CC[N+]2(C)CCCCC2)c2ccccc2)CCCC1 | 43% |
| CCOc1ccc2sc(NC(=O)Cn3cnc4nc(N5CCCCC5)sc4c3=O)nc2c1 | -1% |
| CN(C)c1nc(CN2CCC[C@H](c3n[nH]c(-c4ccccc4)n3)C2)ns1 | 2% |
| COc1cc(CNCCN2CCOCC2)ccc1OCc1cccc(C)c1 | 7% |
| O[C@H]1CNCC[C@@H]1Nc1cc(-c2ccccc2)nc2ccccc12 | 76% |
| Cc1ccc2nc(-c3cccc(NC(=O)c4ccc5c(c4)OCO5)c3)oc2c1 | -7% |

| SMILES | % Inhibition |
| --- | --- |
| Cc1ccc(CN2C(=O)NC3(CCCCC3C)C2=O)c(OCC2CCOC2)c1 (stereo not given) | 6% |
| CCC(CC)(NCC(=O)NC1CC1)c1ccc(Cl)cc1 | -1% |
| Cc1nn(C)c(Cl)c1CNC[C@@H](c1ccsc1)N(C)C | 9% |
| Cc1cccc(NC(=O)CCC(=O)OCC(F)(F)F)c1C | -1% |
| Cc1cccc2c(-c3cc(N)nc(N)n3)c[nH]c12 | 100% |
| O=C(c1[nH]nc(C2CC2)c1Br)N1CCC12CCC2 | -3% |
| Cc1ccc(N2C(=O)c3ccccc3[C@H]2Nc2nc(C)cs2)nc1 | -16% |
| Cc1cc(S(=O)(=O)NC[C@H]2CCCCN2)sc1C | -6% |
| O=C(Nc1ccc(NC2CCOCC2)cc1)c1cc(F)c(O)c(F)c1 | -10% |
| O=C(O)c1cc(C=Cc2ccc3ncccc3c2)ncn1 | 11% |
| CCOc1ncc(Br)cc1C(=O)O | -19% |
| Cc1ccc(NC(=O)Nc2c(C3=CCCCC3)c(C)nn2C)cc1C | -13% |
| CCn1nccc1CNc1ccc(F)cc1F | 2% |
| COc1ccccc1C1c2[nH]c3ccccc3c2C[C@H]2C(=O)N(CC(O)c3ccccc3)CC(=O)N12 (stereo not given in full) | 12% |
| CC1CCC(c2noc([C@H]3CCO[C@@H]3c3cncc(Br)c3)n2)CC1 (stereo not given in full) | 59% |
| COc1cc(OC)cc(C2(O)CCN(C(=O)CCc3ccccc3F)CC2)c1 | -20% |
| COc1cc(C(=O)Nc2ccc3sc(NC(=O)c4cc(OC)c(OC)c(OC)c4)nc3n2)cc(OC)c1OC | 67% |
| Cc1cc(Br)c2c(c1)C(O)(N1CCCC(C)C1)C(=O)N2 (stereo not given) | 9% |
| O=C(CNC(=O)c1ccc(C(F)(F)F)cc1)Nc1cnc2c(c1)COCC2 | 4% |
| Cc1nc2ccccc2cc1OCc1ccc(F)cc1 | 12% |
| C[C@H](NC(=O)c1ccco1)c1cc2c(cc1Br)OCCCO2 | -9% |
| Cc1cccn2cc(CN(C)[C@H](c3ccccn3)C3CC3)nc12 | 4% |
| COc1ccc(C)cc1NC(=O)[C@H]1CCCN(c2cn[nH]c(=O)c2)C1 | -8% |
| COc1cc(CNCCN2CCOCC2)ccc1OCc1ccc(C)cc1 | 10% |
| O=C(N[C@H](c1ccccc1)C1CC1)C(c1ccccc1)c1ccccc1 | 11% |
